SARS PLpro yeast – inhibitors of SARS-CoV papain-like protease in yeast; S. cerevisiae expressing SARS-CoV PLpro, growth rescue; Potency, µM (doses to about 32.9 µM), for the others: at the highest dose activity, positive = growth rescue, hits mostly activators; hit rate 0.19% among 330,000; AID 485353; calls by dose curve; also: potency is read from the fitted curve at half-maximal effect; 0% is about no effect; nearly all actives have a fitted effect of over 55% in size
HCV inh – blocks hepatitis C virus. Potency, µM (highest dose often 41.8 µM), for the others: at the top dose activity change, negative = inhibition, hits mostly inhibitors. Huh7.5.1 HCVcc-Cre infection, luciferase reporter, 44 h. hit rate 3.4% among 340,000; also: potency is read from the fitted curve at half-maximal effect; % is scaled to controls: 0 for no effect and ±100 for the full control effect
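HCVcc-Cre virus at an moi near 0.5 was added right after compound to cells cultured 4 h from seeding (1,000 cells/well). Luciferase activity was determined 44 h later, 15 min after substrate addition at RT.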
HCMV inh – inhibitors of human cytomegalovirus. HFF cells, HCMV-luciferase reporter, 72 h; stronger effect = lower value. activity change, negative = inhibition, % at 57.5 µM. hit rate 4.5% among 410,000. AID 1259415; in the data active = activity change below about -60%; inconclusive = no clear call, values can overlap the other calls; inactive = above about -39%; also: % is scaled to controls: 0 for no effect and ±100 for the full control effect
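Screen run at 2 compound doses on HFFs infected with reporter HCMV, MOI 1 PFU/cell. Luciferase activity from cell lysates at 72 h post infection gave inhibition relative to buffer-only and Salinomycin wells.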
Sm TGR inh – inhibitors of Schistosoma mansoni thioredoxin glutathione reductase | AID 485364 | purified TGR, DTNB reduction, TNB absorbance 405 nm | Potency, µM (doses to about 114 µM), inactives show at the highest dose activity change, negative = inhibition, hits mostly inhibitors | hit rate 3% among 360,000 | Q962Y6; also: potency is read from the fitted curve at half-maximal effect; % is scaled to controls: 0 for no effect and ±100 for the full control effect; nearly all actives have a fitted effect of over 60% in size
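First, TGR (20 nM dispensed) and NADPH were mixed with compound. Second, a 15 min room-temperature incubation followed. Third, further NADPH and then DTNB were added to start the reaction. Finally, TNB absorbance was monitored kinetically.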
Pf growth 48h – inhibits P. falciparum growth in the first generation, 48 h | Potency, µM (top dose mostly 28.7 µM), inactives show top-dose activity change, negative = inhibition, most hits filed as inhibitors | hit rate 5.9% among 310,000 | P. falciparum luciferase growth in erythrocytes, 48 h; also: potency is read from the fitted curve at half-maximal effect; % is scaled to controls: 0 for no effect and ±100 for the full control effect
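Firefly luciferase activity from engineered P. falciparum reports growth; inhibitors lower the luminescent signal. Cultures contained 2% hematocrit erythrocytes at 0.1% final parasitemia.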
Pf growth 96h – inhibits malaria parasite growth, 96 h; P. falciparum luciferase reporter growth, 96 h; Potency, µM (doses to about 28.7 µM), inactives show at the top dose activity change, negative = inhibition, actives largely listed as inhibitors; hit rate 6.9% among 320,000; also: potency is read from the fitted curve at half-maximal effect; % is scaled to controls: 0 for no effect and ±100 for the full control effect
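Infected RBCs, 2% Hct / 0.05% parasitemia final; luciferase-reporter P. falciparum; cpd 96 h, 37 C, 5% CO2; luciferase detection reagent; luminescence.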
Numbers without * were called inactive; ? = inconclusive; · = no result given; ! = not confirmed by another sample; [ ] = another dose, or the depositor's remark. Rows were chosen to be rich in hits. Some 15% of all compounds tested hit in one or more screens of this group. Unless noted, calls follow the shape of the dose curve; as a rule, active = well fitted curve in the direction sought with a large enough effect; inconclusive = small, poorly fitted or top-dose-only effect, or another doubt; inactive = no such curve, though single readings can be large; an effect the other way counts as inactive or inconclusive.

SMILES	SARS PLpro yeast	HCV inh	HCMV inh	Sm TGR inh	Pf growth 48h	Pf growth 96h
Cc1cc(N2C(=O)CC(N3CCN(c4ccc(C(=O)c5cccs5)cc4)CC3)C2=O)no1 (stereo not given)	-6.1%	-14.2%	32.4	?	?	19.5%
O=C(CN1C(=O)COc2ccc(S(=O)(=O)N3CCOCC3)cc21)N1CCN(c2ccccc2)CC1	·	·	7.4	2.5%	·	·
O=C(Nc1ccc(OC(F)(F)F)cc1)Nc1cccnc1	-1.6%	2.9%	22.9	-0.4%	?	10.4µM*
Cc1cc(F)c(F)c(C(=O)N2CCC(C)CC2)c1Cl	0.0%	16.6%	?	-1.2%	18.6%	-7.1%
Cc1ccc(NC(=O)C2CCCN(c3nccc(C)n3)C2)c(C)c1 (stereo not given)	-0.5%	20.5%	-29.0	-6.6%	-0.6%	3.1%
O=C(NCCCN1CCCC1)C1CCC(=O)N1C1CCCCC1 (stereo not given)	5.9%	18.7%	-30.9	-17.1%	30.4%	7.0%
c1cc2c(cc1-c1[nH]ncc1CN1CC3C[C@@H]4CC1C[C@H](C3)C4)OCO2	1.9%	7.6%	-69.4*	1.0%	?	?
Cc1nnc(Nc2ccc(O)cc2)[nH]c1=O	-0.7%	14.1µM*	-20.2	·	16.4%	50.0%
Cc1cccc(-c2nc(CSCC(=O)NCCCN3CCOCC3)c(C)o2)c1	-7.9%	?	11.2	-6.1%	?	11.3%
CC1(C)CC(=O)C2=C(C1)N(Cc1ccco1)C(=O)C2(NC(=O)c1cccnc1)C(F)(F)F (stereo not given)	2.8%	5.4%	28.5	20µM*	-29.9%	21.2%
Cc1nc2ccc(-c3nc4ccc(N)cc4[nH]3)cc2[nH]1	-1.9%	-16.4%	9.8	0.0%	?	6.4%
COc1cc(CNn2nnnc2N)cc(Br)c1OCC(=O)NC(C)(C)C	14.8%	0.0%	-2.9	4.7%	?	-10.7%
O=C(Nc1nc2n(n1)C(c1ccc(F)cc1)CC(c1ccccc1)N2)c1ccco1 (stereo not given)	-0.2%	8.2%	-4.1	-3.4%	-20.2%	?
CC1(C)N=C(SCC(=O)Nc2ccc(Cl)cc2Cl)C(c2ccccc2)=N1	-7.8%	?	2.7	-5.9%	?	·
O=C1C([N+](=O)[O-])=C(O)c2cccc3cccc1c23	2.4%	·	·	39.8µM*	-0.1%	24.5%
Cc1ccc(-c2nn(-c3ccccc3)cc2CSC(=N)N)cc1	-0.4%	?	4.4	-3.5%	?	1.65µM*
CC(=O)c1cc(F)c(N2CCN(C(=O)COc3ccccc3F)CC2)cc1C	-3.4%	?	1.2	-26.3%	14.7µM*	467.5%
Cc1oc2cc3oc(=O)cc(C)c3cc2c1C	-1.9%	-9.4%	164.6	7.1%	51.4%	34.4%
O=C(Nc1ccccc1)C1=C[C@@H](c2csc3ccccc23)C[C@@H](OCc2ccc(CO)cc2)O1	-1.7%	0.316µM*	13.4	6.6%	?	9.28µM*
O=C(NCCCN1CCN(c2ccccc2F)CC1)c1ccc2nc(CCc3ccccc3)oc2c1	·	·	-100.7*	?	·	·
CCC(=O)Nc1ccc(/C(C)=N\NC(=O)c2ccc(C)s2)cc1	-2.3%	1.9%	-22.5	6.1%	?	?
CC(C)C[C@H]1CN(CCCC[C@H]2CNC(=O)C(=O)N2CCc2ccc(O)cc2)C(=O)C(=O)N1CCC1CCCCC1	·	·	-12.3	·	·	·
Cc1c(C)n(Cc2ccccc2)c2ncnc(NN)c12	-3.6%	11.2µM*	-73.4*	-4.6%	8.1%[0.00184 µM]	-7.5%
Cc1ccc(-c2cc(C(=O)Nc3cc(C)ccc3C)[nH]n2)c(O)c1	29.9%	-4.9%	-13.6	-3.5%	?	?
CC1(C)Cc2[nH]c(=S)c(C#N)cc2CO1	7.6%	-2.5%	21.4	31.6µM*	-2.5%	43.9%
SMILES	SARS PLpro yeast	HCV inh	HCMV inh	Sm TGR inh	Pf growth 48h	Pf growth 96h
Cc1[nH]c2ccccc2c1/C=N/NC(=O)c1cc(-c2cccs2)[nH]n1	-11.9%	11.2µM*	?	4.1%	-6.2%	?
CCCOc1ccc(C(C)=O)cc1CN1CCOCC1	1.7%	13.3%	-11.4	-15.3%	-4.1%	10.2%
CCOC(=O)Nc1ccc(S(=O)(=O)NCc2ccccc2)cc1	7.9%	?	-61.7*	0.1%	-7.5%	25.9%
Cc1cc(NC(=O)c2cc(-c3ccc(C)c(C)c3)nc3ccccc23)no1	-0.4%	?	70.0	1.9%	0.828µM*	0.738µM*
CCOC(=O)N1CCC(N2C(=O)c3ccc(C(=O)NCc4ccc(F)cc4)cc3C2=O)CC1	-9.7%	0.8%	-4.6	1.1%	46.1%	-2.7%
Cc1cc(NC(=O)c2ccc(Br)o2)ccc1NC(=O)c1ccco1	-9.7%	-3.9%	-88.9*	-3.5%	-10.1%	?
C/C=C\C(=O)Nc1cccc(C2=NOC3(C2)C[C@H](C(N)=O)N(C(=O)Cc2ccc([N+](=O)[O-])cc2)C3)c1 (stereo not given in full)	1.2%	-5.0%	33.2	-19.7%	?	11.7µM*
CC(OC(=O)c1ccccc1C(=O)N(C)Cc1ccccc1)C(=O)NC1(C#N)CCCCC1 (stereo not given)	1.2%	-19.2%	1.7	5.9%	10.4µM*	?
Cc1ccc(Cl)cc1N1CCN(C(=O)C2CCCN(Cc3nc(-c4cccc(Cl)c4)oc3C)C2)CC1 (stereo not given)	·	·	-69.2*	23.1%	·	·
Cc1ccc(C(=O)CCC(=O)OCC(=O)N(CC(C)C)c2c(N)n(Cc3ccccc3)c(=O)[nH]c2=O)cc1	2.0%	-0.4%	-14.1	-1.1%	6.4%	19.3%
CCC(C)NC(=O)CC1Oc2ccc(Cl)cc2NC1=O (stereo not given)	0.9%	7.7%	7.4	-13.1%	·	10.4µM*
Cc1nc(=S)c2ccccc2[nH]1	?	?	114.3	0.0%	·	40.1%
CN(C)c1nc(-c2ccccn2)nnc1-c1ccccc1	-33.6%	?	-102.8*	-0.5%	·	2.08µM*
COc1ccc(-c2nc(CSCC(=O)N3CCN(c4cc(Cl)ccc4C)CC3)c(C)o2)cc1	·	·	-80.3*	-10.3%	·	·
COc1cccc(NC(=S)N(CCN(C)C)C(C)c2ccco2)c1 (stereo not given)	5.4%	?	-30.8	6.8%	-11.0%	?
COc1cc(OC)c(OC)cc1CCC(C)NCCC(c1ccccc1)c1ccccc1 (stereo not given)	0.2%	7.94µM*	-60.1*	-17.3%	4.15µM*	2.08µM*
CC12CCC(C(=O)OC3CCCCC3)(OC1=O)C2(C)C (stereo not given)	1.1%	23.9%	-24.5	12.4%	30.5%	11.7µM*
O=C1CNC(=S)N1Cc1ccc(F)cc1	-2.5%	17.4%	·	-17.3%	11.7%	65.6%
COc1ccc2c(c1)OC[C@H]1[C@H]2N2C(=O)CN(CCc3c[nH]c4ccccc34)C(=O)[C@@]2(C)[C@H]1c1ccccc1	1.8%	?	-6.6	4.3%	11.7µM*	4.65µM*
O=C(NC1CCCCC1)c1cc2c(cc1Cl)N1CCCCCC1=NS2(=O)=O	4.3%	-9.7%	-96.8*	-0.7%	?	?
C/C(=N\N=C(/N)c1nonc1N)c1ccc2c(c1)OCO2	0.0%	?	43.7	1.6%	296.7%	167.0%

Compound activity deposited in PubChem by National Center for Advancing Translational Sciences (NCATS).
